Data as given in PubChem BioAssay (NCI).
Compounds without any hit were thinned out: in the full panel of roughly 83,000, 20% have a hit.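 Growth was measured after 48 h exposure to one concentration of compound in 96-well plates. Values under 10 count as active.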 Calls of active or inactive are those of the source.

test system: HCC-2998 colon; assay: NCI-60 one-dose screen, 48 h (100 = growth as untreated, 0 = no growth, -100 = all killed); conditions: 10 µM

Row | Compound | growth
1 | CO/C=C/C(=O)c1cc2cnc3c(=N)cc(NC(=O)C(C)C)c([nH]1)c23 | -21% (active)
2 | Cc1cc2c(-c3nc4ccccn4c3Nc3cccc4ccccc34)c(O)c(O)cc2c(O)c1-c1c(C)cc2c(-c3nc4ccccn4c3Nc3cccc4ccccc34)c(O)c(O)cc2c1O | 41.8% (inactive)
3 | Cc1cc(N2CCOCC2)nc(N(CCNc2ccnc3cc(Cl)ccc23)Cc2cccs2)n1 | -12.7% (active)
4 | CCCCCCCC(=O)SCC/C=C/[C@@H]1CC(=O)NCc2cc(ccn2)C2=N[C@@](C)(CS2)C(=O)N[C@@H](C(C)C)C(=O)O1 | -67.8% (active)
5 | Cc1sc2c(c1C)c(=O)nc1c(-c3nc4ccccc4s3)n[nH]n12 | 96.3% (inactive)
6 | CC(C)(C)CC(C)(C)Nc1c(-c2c(O)c3ccccc3oc2=O)nc2c(Cl)cc(C(F)(F)F)cn12 | 107% (inactive)
7 | CCOc1cccc(/C=N/NC(=O)c2ccccc2Nc2ccnc(C(F)(F)F)c2)c1O | 48.6% (inactive)
8 | Cc1cc2c(-c3nc4ccccn4c3NC3CCCCC3)c(O)c(O)cc2c(O)c1-c1c(C)cc2c(-c3nc4ccccn4c3NC3CCCCC3)c(O)c(O)cc2c1O | 46.2% (inactive)
9 | C=CCC(=O)N[C@H](/C=C/C(=O)O)Cc1ccc(-c2cc(Cl)cc(Cl)c2)cc1 | 101% (inactive)
10 | CN1CCN(c2nc(NCCNc3ccnc4cc(Cl)ccc34)c3ccccc3n2)CC1 | 9.65% (active)
11 | C[C@@H](C[C@H](CCO)c1cc(C(F)(F)F)cc(C(F)(F)F)c1)c1ccc2ccccc2c1 | 86.1% (inactive)
12 | C=C1C(=O)O[C@H]2[C@H]1CC/C(Cn1cc(-c3cc(C)c(C)cc3C)nn1)=C\CC[C@@]1(C)O[C@@H]21 | -91.7% (active)
13 | COc1ccc2c(CCCc3ccc(Cl)cc3Cl)c3[n+](cc2c1OC)CCc1cc2c(cc1-3)OCO2 | -83.7% (active)
14 | CCN1CCN(c2cc(C)nc(N(CCCNc3ccnc4cc(Cl)ccc34)Cc3ccc4c(c3)OCO4)n2)CC1 | -42.3% (active)
15 | O=C1CC(c2ccc(Cl)cc2)c2ncn(-c3cccc(Cl)c3)c2N1 (configuration not stated) | 77.4% (inactive)
16 | Cc1ccccc1Nc1nc2nonc2nc1Nc1cccc(C)c1C | 67.5% (inactive)

Row | Compound | growth
17 | Fc1ccc(NCc2cn(-c3ccccc3)nc2-c2ccc(OCc3ccccc3)cc2)cc1Cl | 102% (inactive)
18 | CCCCCCCC(=O)SCC/C=C/[C@@H]1CC(=O)NCc2cccc(n2)C2=N[C@@](C)(CS2)C(=O)N[C@@H](C(C)C)C(=O)O1 | -73.4% (active)
19 | COC(=O)C1CCc2sc3ncnc(Nc4cn[nH]c4C(=O)Nc4ccc(CN5CCN(C)CC5)cc4)c3c21 (configuration not stated) | 27.2% (inactive)
20 | C=CC(=O)N(C)[C@H]1C[C@H]2OC(C)(C1OC)n1c3ccccc3c3c4c(c5c6ccccc6n2c5c31)C(=O)NC4 (some centres not stated) | -48.1% (active)
21 | Cc1cc(N(CCNc2ccnc3cc(Cl)ccc23)Cc2ccc3c(c2)OCO3)nc(N2CCN(C)CC2)n1 | -30.8% (active)
22 | CN1CCN(CCCOc2cccc3nc(Nc4ccc(Cl)c(C(F)(F)F)c4)ccc23)CC1 | -90.8% (active)
23 | Nc1c2c(c(O)c3c1=C(CO)C=N3)=NCCS2 | -94.2% (active)
24 | Cc1cc(O)c2c(c1)C1OC(=O)CCCCCN1C1=C2C(=O)c2cccc(OC3CC(O)C(O)C(C)O3)c2C1=O (configuration not stated) | 73% (inactive)
25 | CC1(C=O)NC(=O)NC1=O (configuration not stated) | 94.7% (inactive)
26 | COc1ccc(Nc2ncccc2NC(=O)c2cn(Cc3cccc(Oc4ccccc4)c3)nn2)cc1 | 115% (inactive)
27 | OCCNC(=S)Nc1ccc(-c2nc(N3C[C@H]4CC[C@@H](C3)O4)c3cccn3n2)cc1 | 20.8% (inactive)
28 | O=C(c1ccccc1)C(c1ccccc1)N1CCOCC1 (configuration not stated) | 102% (inactive)
29 | NN1C(=O)CSC1=S | 110% (inactive)
30 | CC12O[C@H](C[C@@H](OC(=O)CCC(=O)O)[C@H]1O)n1c3ccccc3c3c4c(c5c6ccccc6n2c5c31)C(=O)NC4=O | 41.3% (inactive)
31 | C=C1[C@@H](O)C[C@H]2C(C)(C)C[C@H](Cl)C[C@]2(C)[C@H]1C[C@H](O)[C@H]1CC(=O)NC1=O | -44.9% (active)
32 | COC(=O)[C@H](Cc1ccccc1)NC(=O)[C@@H](OC)[C@@H]1Cc2cc3cc(OC4CC(OC5CC(O)C(O)C(C)O5)C(O)C(C)O4)c(C)c(O)c3c(O)c2C(=O)[C@H]1OC1CC(OC2CC(OC3CC(C)(O)C(O)C(C)O3)C(O)C(C)O2)C(O)C(C)O1 (some centres not stated) | -45.2% (active)
